Screening data: PubChem BioAssay, National Center for Advancing Translational Sciences (NCATS)
The list is not random: actives were taken first. Their share in the collection is about 4.2%.
Mito fusion act = mitochondrial division inhibition or fusion activation | S. cerevisiae fusion-defective mutant growth rescue, CellTiterGlo 48 h | Potency, µM (doses to about 46.1 µM), for inactives: at the highest dose growth rescue (activation), most hits filed as activators | actives 0.23% (n = 320,000); further: % of control where 0% means no effect; nearly all actives have a fitted effect of over 45% in size
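Read-out: ATP-based luminescence (CellTiterGlo, 10 min ambient) reporting growth of fusion-defective ts yeast after 48 hours at 37C on glycerol/ethanol YPEG medium in the presence of compound.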
MCF10A rereplic = inducers of DNA re-replication in MCF 10A breast cells | MCF 10A DNA re-replication, Hoechst nuclear intensity, 48 h | Potency, µM (doses to about 46.1 µM), for the others: top-dose activity, positive = re-replication, actives largely listed as activators | actives 2.9% (n = 350,000) | AID 624296; further: % of control where 0% means no effect; nearly all actives have a fitted effect of over 50% in size
a7 integrin act = activators of alpha7 integrin expression for muscular dystrophy | alpha7betagal myoblasts, beta-gal FDG fluorescence, 48 h | Potency, µM (highest dose often 38.3 µM), for the others: top-dose activation, hits mostly activators | actives 0.064% (n = 350,000);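 further: 100% = response of the positive control SU9516; nearly all actives have a fitted effect of over 60% in size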
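Alpha7betagal+/- myoblasts (passage 13) were plated 16-24 hr, then exposed to compounds (1:260 dilution of DMSO stock) for 48 hours at 37C. After MPER lysis, β-galactosidase reporter activity was read as FDG fluorescence (ex 480/em 540) after 30 minutes.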
SW480 rerep = induces DNA re-replication in SW480 colon adenocarcinoma cells; SW480 DNA re-replication, Hoechst DNA content imaging, 48 h; actives 1.8% (n = 340,000); Potency, µM (titrated, usually from 46.1 µM), for the others: top-dose re-replication activation, most hits filed as activators; AID 624297; further: % of control where 0% means no effect; nearly all actives have a fitted effect of over 55% in size
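Quantitative HTS format with DMSO vehicle controls; 48 hr drug incubation at 37 C, then 40 min Hoechst staining and scanning imager measurement at 405 nm excitation.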
AT treatment = candidate therapy for ataxia-telangiectasia | F2112 A-T fibroblasts, KAP-1 phosphorylation AlphaLISA; neocarzinostatin DNA damage 30 min before lysis | Potency, µM (highest dose often 57.5 µM), without a hit: top-dose activation, hits mostly activators | actives 0.19% (n = 320,000) | AID 485349; further: % of control where 0% means no effect; nearly all actives have a fitted effect of over 45% in size
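ATM-like activity read as KAP-1 phosphorylation via AlphaLISA donor/acceptor antibody pairs after lysis and 6 hr at 25C. Cells were ATM-null patient fibroblasts (F2112, hTERT), dosed 60 min, then exposed to the DSB inducer NCS for 30 min.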
Starred values were filed as active, the others as inactive; ? = inconclusive; . = no result given; [ ] = remark or other dose. The call rests on the fitted dose curve; in most records, active means well fitted activation curve with a large enough effect; inconclusive means small, poorly fitted or top-dose-only effect; inactive means no such curve, though single readings can be large or run the other way. Potency means the concentration at half of the fitted maximal effect.

SMILES	Mito fusion act	MCF10A rereplic	a7 integrin act	SW480 rerep	AT treatment
Cc1ccc(C(=O)OCC(=O)Nc2c(Cl)cc(S(N)(=O)=O)cc2Cl)o1	4%	-2%	11%	-27%	3%
CC(/C=C/c1ccccc1)=N\NC(=O)c1ccc2c(c1)OCCO2	-35%	21%	-29%	18µM*	-1%
COc1nc(-c2ccccc2)nc(C)c1CC(=O)O	6.3µM*	3%	13%	1%	0%
COc1ccc(C2(c3ccc(OC)cc3)NC(=O)N(CC(=O)NC3(C#N)CCCCC3)C2=O)cc1	-2%	-7%	7%	-16%	1%
CCOc1ccc(-c2cc(C(=O)NN=C3CCN(C)CC3)[nH]n2)cc1	10%	-2%	-1%	4%	-6%
COc1ccc(NC(=O)c2c(Cl)n(C)c3ccccc23)cc1	0%	16µM*	-39%	?	5%
O=C(CCCCCn1c(=S)[nH]c2cc3c(cc2c1=O)OCO3)N1CCN(Cc2ccccc2)CC1	7%	21µM*	-27%	?	2%
CC(C)(C)NC(=O)CCc1ncc(C(F)(F)F)cc1Cl	1%	7%	5%	-12%	1%
Cc1ccc(CSc2nccc(-c3c(C)nc4ccccn34)n2)cc1	-1%	3.7µM*	13%	?	13%
COc1ccc(CCNC(=O)c2ccc(NC(=O)CC3SC(N4CCCCC4)=NC3=O)cc2)cc1 (stereo not given)	.	-1%	-21%	-10%	.
CCOC(=O)c1c(C)nc2c(C#N)cnn2c1C	-3%	-15%	-5%	4%	7%
CCCn1c(NC(=O)c2cccc(S(=O)(=O)N3CCCC3)c2)nc2ccccc21	17%	18µM*	-4%[7.66 µM]	?	5%
O=C(NC12CC3CC(CC(C3)C1)C2)c1ccccc1O	6%	8.2µM*	-32%	2%	?
CCOC(=O)c1nnn(-c2nonc2N)c1-c1ccc(C)cc1	6%	-2%	-8%	-1%	0%
CCOc1cc(/C=C2\NC(=O)NC2=O)ccc1OC(C)C(=O)O (stereo not given)	0%	6%	34%	2%	15%
CCCS(=O)(=O)N1CCN(C(=O)c2ccco2)CC1	3%	0%	15%	-6%	3%
CCOC(=O)Cc1ccc(NS(=O)(=O)c2ccc(SC)cc2)cc1	13%	2%	3%	-4%	-1%
CC1(C)O[C@@H]2C[C@H]3[C@@H]4CCC5=CC(=O)CC[C@]5(C)[C@@]4(F)[C@@H](O)C[C@]3(C)[C@]2(C(=O)CCl)O1	1%	-4%	.	-1%	1%
S=C(NCCc1ccccc1)Nc1ccc(N2CCCCC2)cc1	-44%	11%	-6%	-13%	-29%
CC(=O)Nc1ccc(S(=O)(=O)N(C)CC(=O)N/N=C/c2ccncc2)cc1	22µM*	-3%	28%	-29%	3%
Cc1ccc(-c2nnc3n2N=C(c2ccc(Br)cc2)CS3)cc1	1%	0%	-2%	-8%	16%
COc1cc(/C=C/c2nc3ccccc3c(=O)[nH]2)cc(OC)c1OC	-2%	18µM*	-30%	3.3µM*	10%
C[C@H]1CN([C@@H](C)CO)S(=O)(=O)c2ccc(/C=C/c3ccccc3)cc2O[C@H]1CN(C)C(=O)NC1CCCCC1	.	.	-59%	.	.
Cc1noc(C)c1S(=O)(=O)Nc1ccc(C(C)C)cc1	?	23µM*	-1%	?	-5%
CCC(C)Sc1cccc(-c2nc3cc(C)ccn3c2NC2CCCCC2)c1 (stereo not given)	.	18µM*	-44%	?	34%
SMILES	Mito fusion act	MCF10A rereplic	a7 integrin act	SW480 rerep	AT treatment
O=C(Nc1ccccc1)c1sc(N2CCOCC2)nc1-c1ccccc1	0%	12%	-2%	3%	-7%
O=S(=O)(Nc1ccc(-c2nnc(SCc3ccc(Cl)cc3)o2)cc1)c1ccccc1	?	21µM*	6%	7%	-1%
CCCCCCCCCCCC(CC1OC(=O)C1CCCCCC)OC(=O)C(CC(C)C)NC=O (stereo not given)	.	5.3µM*	.	13%	.
CN(Cc1cc(Br)cc(Br)c1N)C1CCCCC1	.	27µM*	.	?	.
NC(N)=NCCCC(NC(=O)c1ccccc1)C(=O)Nc1ccc2ccccc2c1 (stereo not given)	-1%	-7%	.	-20%	-6%
Cc1cc(NCCNC2=CC(=O)CCC2)nc2ccccc12	5%	-4%	15%	-5%	-1%
